# Results filed as inconclusive are left out. The source made the active and inactive calls. Rule for the calls: active = hit-call score of the fitted dose curve at least 0.9, where 1 is the maximum; inconclusive = response in the unintended direction; inactive = score below 0.9.
# Assay: CCTE_Deisenroth_AIME_384WELL_CTox_Active: Cytotoxicity Assessment (CTOX) in CCTE's 384-well Estrogen Receptor Transactivation Assay with AIME metabolic competence (metabolism positive), Deisenroth Lab (AID 2284037);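 note: chemicals first conditioned 2 h by alginate-bound induced rat liver S9 before cells; activity means signal loss indicating cell death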
# Description: CCTE_Deisenroth_AIME_384WELL (AIME metabolism assay) is a cell-based, single-readout assay that uses VM7Luc4E2, a human mammary gland/breast cell line, with measurements taken at 24 hour after chemical dosing in a 384-well plate.CCTE_Deisenroth_AIME_384WELL_CTox_Active is one of four assay components measured or calculated from the CCTE_Deisenroth_AIME_384WELL assay. It is designed to make measurements of a protease substrate, a type of viability indicator, as detected with substrate cleavage to a fluorescent probe in living cells.CCTE_Deisenroth_AIME_384WELL_CTox_Active is a component of the CCTE_Deisenroth_AIME_384WELL assay that measures the effect of retroftting the VM7Luc ERTA assay with the Alginate Immobolization of Metabolic Enzymes (AIME) metabolism method. AIME is optimized to impart phase I hepatic metabolism using phenobarbital/beta-naphthoflavone induced hepatic S9 from male Sprague Dawley rats. Parent chemicals are incubated for 2 hours in the AIME assay prior to transfer to the VM7Luc ERTA assay plate. […] This endpoint evaluates cytotoxicity in metabolism positive mode. Using a type of flourescent probe in VM7Luc cells, loss-of-signal activity can be used to understand loss of viability. This assay endpoint, CCTE_Deisenroth_AIME_384WELL_CTox_Active, was analyzed with bidirectional fitting in the ERTA assay.
# The AIME procedure consists of a preparative "pre-stamping" step using a barium chloride/poly-L-lysine (PLL) solution followed by "stamping" the lid in alginate-hepatic S9 (metabolism positive) or alginate-water (metabolism negative) to form microspheres. Once stamping is completed, the AIME lids are placed in duplicate microplates (metabolism positive or negative) containing chemical solutions and incubated for two hours to facilitate metabolic reactions. The conditioned medium, containing parent chemical or metabolites, is then transferred to the cell-based VM7Luc Estrogen Receptor Transactivation Assay (ERTA) for 24 hours. A typical experimental design tests a 10-point concentration series (0.002 - 200 uM) for 8 compounds (96-well format) (Deisenroth 2020) or 32 compounds (384-well format) (Hopperstad 2022) in single technical replicate. AIME assay controls include trans-stilbene (bioactivated control) and ethylparaben (bioinactivated control). ERTA assay plate controls include 17-beta estradiol (positive control) and DMSO (solvent control). Experiments typically comprise a minimum of four experimental replicates (n=4).
SMILES,outcome,AC50
CCCCCCC(C)(C)S,inactive,–
O=C(CC(=O)c1ccccc1)c1ccccc1,inactive,–
O=[N+]([O-])c1ccc(O)cc1C(F)(F)F,–,62.2 µM (active)
O=C1OC(=O)c2c(Cl)c(Cl)c(Cl)c(Cl)c21,inactive,–
Nc1ccc2cc(S(=O)(=O)O)cc(O)c2c1N=Nc1ccccc1C(F)(F)F,–,46.4 µM (active)
O=C1NC2NC(=O)NC2N1 (stereo not given),inactive,–
CCC(=O)O[C@@H]1C[C@H]2CC[C@]1(C)C2(C)C,inactive,–
CC(C)CC(C)CC(O)CC(C)C (stereo not given),inactive,–
C=CC(C)(O)CCC=C(C)C (stereo not given),inactive,–
CCCCCCCCC=CCCCCCCCC1=NCCN1CCO,inactive,–
CCCCCCCCCCCCCCN(CCO)CCO,inactive,–
CCNCCO,inactive,–
CC(C)CCCCCCc1ccc(OCCOCCO)cc1,inactive,–
CCCCCCCCSCCO,inactive,–
CS(C)=O,inactive,–
COCCOCCOCCO,inactive,–
Nc1ccc(N)c2c1C(=O)c1ccccc1C2=O,–,52 µM (active)
CCCCCCCCCCCC(=O)OCC(O)CO (stereo not given),–,0.0666 µM (active)
Clc1ccc(C(c2ccccc2Cl)C(Cl)Cl)cc1 (stereo not given),–,100 µM (active)
O=P(O)(O)O,inactive,–
OCc1cccc(Oc2ccccc2)c1,inactive,–
CCCCC(CC)COC(C)=O (stereo not given),inactive,–
CCCCC(CC)COC(=O)c1ccc(O)cc1 (stereo not given),inactive,–
Oc1ccc2cc(SSc3ccc4cc(O)ccc4c3)ccc2c1,inactive,–
COc1ccccc1N=Nc1c(S(=O)(=O)O)cc2cc(S(=O)(=O)O)cc(NC(C)=O)c2c1O,inactive,–

# From PubChem BioAssay (EPA / NIEHS)
